For six compounds, inhibition results are on record in ChEMBL document CHEMBL1961873, “Compounds: GSK PKIS; Assays: Nanosyn kinase panel” (2012).

The target of experiment [1] is Tyrosine-protein kinase CSK (Homo sapiens) (UniProt P41240). The following applies: at 1 µM.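 Note: each value is an averaged inhibition reading.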
The target in experiment [2] is T1, Discoidin domain-containing receptor 2 (Homo sapiens) (UniProt Q16832).
T1 sequence (whole entry): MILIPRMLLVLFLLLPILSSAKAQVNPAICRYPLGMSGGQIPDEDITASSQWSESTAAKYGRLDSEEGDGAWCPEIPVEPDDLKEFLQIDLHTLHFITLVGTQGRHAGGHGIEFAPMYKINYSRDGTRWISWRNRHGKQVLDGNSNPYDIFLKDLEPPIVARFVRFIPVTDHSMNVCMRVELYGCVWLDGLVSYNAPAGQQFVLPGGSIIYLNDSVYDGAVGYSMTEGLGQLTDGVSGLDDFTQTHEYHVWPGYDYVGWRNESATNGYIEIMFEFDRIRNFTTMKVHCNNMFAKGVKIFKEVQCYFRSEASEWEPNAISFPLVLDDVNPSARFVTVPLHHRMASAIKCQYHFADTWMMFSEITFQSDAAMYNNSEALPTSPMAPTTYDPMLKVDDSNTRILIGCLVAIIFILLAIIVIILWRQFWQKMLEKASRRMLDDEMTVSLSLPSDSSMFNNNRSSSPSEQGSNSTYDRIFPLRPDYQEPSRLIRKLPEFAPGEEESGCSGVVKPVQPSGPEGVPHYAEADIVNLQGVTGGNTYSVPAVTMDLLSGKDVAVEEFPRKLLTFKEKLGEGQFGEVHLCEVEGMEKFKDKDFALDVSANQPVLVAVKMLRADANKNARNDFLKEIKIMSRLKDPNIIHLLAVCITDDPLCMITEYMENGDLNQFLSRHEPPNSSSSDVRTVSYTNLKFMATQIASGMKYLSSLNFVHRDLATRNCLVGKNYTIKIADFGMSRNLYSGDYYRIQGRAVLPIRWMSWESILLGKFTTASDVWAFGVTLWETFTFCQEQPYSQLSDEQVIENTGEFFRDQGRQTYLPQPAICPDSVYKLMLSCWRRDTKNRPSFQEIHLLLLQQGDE
The note with it: at 0.1 µM.

Experiment [3] has as its target T1, Discoidin domain-containing receptor 2 (Homo sapiens). The following applies: at 1 µM.
Experiment [4] has as its target Epidermal growth factor receptor (Homo sapiens) (UniProt P00533). The note with it: at 0.1 µM.
Experiment [5] shares this target. The following applies: at 1 µM.
The subject of experiment [6] is Epidermal growth factor receptor (Homo sapiens), P00533 [L858R]. The following applies: at 0.1 µM.
For experiment [7] the test system is unchanged. The note with it: at 1 µM.
For experiment [8], the system named is Epidermal growth factor receptor (Homo sapiens), P00533 [L861Q]. The note with it: at 0.1 µM.
Experiment [9] has the same test system. The note with it: at 1 µM.
Experiment [10] deals with Epidermal growth factor receptor (Homo sapiens), P00533 [T790M]. The following applies: at 0.1 µM.
For experiment [11] the test system is unchanged. The following applies: at 1 µM.
Experiment [12] concerns Epidermal growth factor receptor (Homo sapiens), P00533 [L858R,T790M]. The note with it: at 0.1 µM.
The test system is the same in experiment [13]. The note with it: at 1 µM.
Experiment [14] concerns the target Ephrin type-A receptor 2 (Homo sapiens) (UniProt P29317). The following applies: at 0.1 µM.
The target is the same in experiment [15]. The note with it: at 1 µM.
The target in experiment [16] is T2, Ephrin type-A receptor 3 (Homo sapiens) (UniProt P29320).
T2 sequence (whole entry): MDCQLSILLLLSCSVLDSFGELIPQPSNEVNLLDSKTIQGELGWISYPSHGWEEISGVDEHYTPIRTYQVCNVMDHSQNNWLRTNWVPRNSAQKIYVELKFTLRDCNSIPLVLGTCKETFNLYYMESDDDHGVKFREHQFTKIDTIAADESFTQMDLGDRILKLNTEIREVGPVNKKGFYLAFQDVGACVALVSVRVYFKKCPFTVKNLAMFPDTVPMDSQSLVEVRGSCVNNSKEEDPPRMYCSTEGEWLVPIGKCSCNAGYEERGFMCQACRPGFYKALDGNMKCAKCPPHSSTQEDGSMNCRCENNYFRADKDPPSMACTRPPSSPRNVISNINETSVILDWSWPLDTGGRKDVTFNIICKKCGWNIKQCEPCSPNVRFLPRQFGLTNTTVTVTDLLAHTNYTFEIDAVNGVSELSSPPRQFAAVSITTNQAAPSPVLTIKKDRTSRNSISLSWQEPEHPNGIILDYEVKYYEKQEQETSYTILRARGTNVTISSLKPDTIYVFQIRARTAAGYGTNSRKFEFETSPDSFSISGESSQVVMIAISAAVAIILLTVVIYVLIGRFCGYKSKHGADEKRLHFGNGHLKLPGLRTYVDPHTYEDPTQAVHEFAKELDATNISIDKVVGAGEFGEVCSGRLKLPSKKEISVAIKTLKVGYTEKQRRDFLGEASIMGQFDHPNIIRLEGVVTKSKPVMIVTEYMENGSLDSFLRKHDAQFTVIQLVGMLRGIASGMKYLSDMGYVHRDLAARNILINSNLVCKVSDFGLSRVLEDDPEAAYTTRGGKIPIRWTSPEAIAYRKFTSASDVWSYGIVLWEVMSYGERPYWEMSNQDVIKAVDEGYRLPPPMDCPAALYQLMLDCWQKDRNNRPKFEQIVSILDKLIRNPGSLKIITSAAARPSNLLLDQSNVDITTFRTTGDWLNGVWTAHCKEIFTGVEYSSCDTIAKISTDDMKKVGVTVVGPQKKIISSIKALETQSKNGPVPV
The note with it: at 0.1 µM.

The target of experiment [17] is T2, Ephrin type-A receptor 3 (Homo sapiens). The following applies: at 1 µM.
For experiment [18], the target named is Ephrin type-A receptor 4 (Homo sapiens) (UniProt P54764). The note with it: at 0.1 µM.
The target is the same in experiment [19]. The note with it: at 1 µM.
The target of experiment [20] is T3, Ephrin type-B receptor 2 (Homo sapiens) (UniProt P29323).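 Note: reported as mean inhibition of EPHB2, from the GSK PKIS dataset.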
T3 sequence (whole entry): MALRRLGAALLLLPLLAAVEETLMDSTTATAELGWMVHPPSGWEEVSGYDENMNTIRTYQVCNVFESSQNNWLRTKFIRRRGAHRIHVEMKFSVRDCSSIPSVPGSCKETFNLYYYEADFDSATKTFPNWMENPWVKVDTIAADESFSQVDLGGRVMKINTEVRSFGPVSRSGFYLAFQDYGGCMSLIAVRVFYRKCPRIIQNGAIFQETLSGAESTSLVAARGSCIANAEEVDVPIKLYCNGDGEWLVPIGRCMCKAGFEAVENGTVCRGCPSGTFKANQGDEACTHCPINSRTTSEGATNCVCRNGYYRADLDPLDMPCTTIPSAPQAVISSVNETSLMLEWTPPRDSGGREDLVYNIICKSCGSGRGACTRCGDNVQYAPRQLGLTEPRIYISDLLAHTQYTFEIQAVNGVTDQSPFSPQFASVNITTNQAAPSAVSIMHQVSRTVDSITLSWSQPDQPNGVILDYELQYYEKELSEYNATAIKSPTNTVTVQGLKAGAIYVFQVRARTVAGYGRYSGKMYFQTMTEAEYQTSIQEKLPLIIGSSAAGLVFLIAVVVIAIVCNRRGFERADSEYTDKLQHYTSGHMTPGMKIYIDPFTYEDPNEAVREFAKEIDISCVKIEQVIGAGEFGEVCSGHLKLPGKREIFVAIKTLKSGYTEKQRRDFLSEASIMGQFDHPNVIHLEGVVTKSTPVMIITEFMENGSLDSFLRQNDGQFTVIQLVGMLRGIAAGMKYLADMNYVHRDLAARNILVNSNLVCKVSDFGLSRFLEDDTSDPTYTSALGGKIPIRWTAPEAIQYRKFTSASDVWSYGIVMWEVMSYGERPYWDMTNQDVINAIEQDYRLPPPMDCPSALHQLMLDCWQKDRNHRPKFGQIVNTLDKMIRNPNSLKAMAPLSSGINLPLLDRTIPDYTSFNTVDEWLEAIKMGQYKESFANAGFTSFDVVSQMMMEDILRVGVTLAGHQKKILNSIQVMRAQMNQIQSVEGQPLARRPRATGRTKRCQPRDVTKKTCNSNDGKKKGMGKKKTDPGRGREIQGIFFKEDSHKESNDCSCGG
The note with it: at 0.1 µM.

Sequence of Epidermal growth factor receptor (Homo sapiens), P00533 [L858R,T790M] (P00533 whole entry T790M/L858R, looked up): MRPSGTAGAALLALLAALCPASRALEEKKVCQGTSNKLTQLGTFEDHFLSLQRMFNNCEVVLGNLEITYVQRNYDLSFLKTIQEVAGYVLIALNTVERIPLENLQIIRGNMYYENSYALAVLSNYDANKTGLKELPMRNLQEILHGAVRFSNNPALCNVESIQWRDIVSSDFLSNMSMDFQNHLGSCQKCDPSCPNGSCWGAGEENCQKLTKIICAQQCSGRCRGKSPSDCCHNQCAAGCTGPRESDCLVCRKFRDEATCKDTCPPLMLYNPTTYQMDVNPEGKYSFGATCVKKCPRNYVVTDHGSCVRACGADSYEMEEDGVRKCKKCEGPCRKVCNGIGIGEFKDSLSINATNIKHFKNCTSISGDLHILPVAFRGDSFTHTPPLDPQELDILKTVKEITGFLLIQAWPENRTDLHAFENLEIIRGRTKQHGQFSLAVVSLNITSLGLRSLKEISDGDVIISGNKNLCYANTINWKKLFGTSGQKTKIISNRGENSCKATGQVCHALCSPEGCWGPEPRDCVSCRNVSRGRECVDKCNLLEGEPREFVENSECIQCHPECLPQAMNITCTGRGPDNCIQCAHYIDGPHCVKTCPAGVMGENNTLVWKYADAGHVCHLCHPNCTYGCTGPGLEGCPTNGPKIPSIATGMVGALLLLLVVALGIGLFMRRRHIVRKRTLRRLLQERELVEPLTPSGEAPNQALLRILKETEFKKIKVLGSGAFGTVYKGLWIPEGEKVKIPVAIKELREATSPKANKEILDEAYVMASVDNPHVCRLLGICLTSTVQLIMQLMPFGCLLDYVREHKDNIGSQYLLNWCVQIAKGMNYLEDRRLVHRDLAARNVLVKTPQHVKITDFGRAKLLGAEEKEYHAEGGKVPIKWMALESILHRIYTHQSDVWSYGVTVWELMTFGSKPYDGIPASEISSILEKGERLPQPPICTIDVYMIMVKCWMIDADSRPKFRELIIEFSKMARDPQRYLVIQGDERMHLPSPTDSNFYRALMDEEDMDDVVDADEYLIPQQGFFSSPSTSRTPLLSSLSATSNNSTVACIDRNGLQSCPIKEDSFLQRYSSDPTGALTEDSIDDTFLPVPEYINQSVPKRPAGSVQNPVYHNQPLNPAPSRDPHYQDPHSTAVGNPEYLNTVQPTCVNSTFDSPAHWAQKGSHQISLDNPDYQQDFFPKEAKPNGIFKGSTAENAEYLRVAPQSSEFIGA
Sequence of Tyrosine-protein kinase CSK (Homo sapiens) (P41240 2-450 limits assumed): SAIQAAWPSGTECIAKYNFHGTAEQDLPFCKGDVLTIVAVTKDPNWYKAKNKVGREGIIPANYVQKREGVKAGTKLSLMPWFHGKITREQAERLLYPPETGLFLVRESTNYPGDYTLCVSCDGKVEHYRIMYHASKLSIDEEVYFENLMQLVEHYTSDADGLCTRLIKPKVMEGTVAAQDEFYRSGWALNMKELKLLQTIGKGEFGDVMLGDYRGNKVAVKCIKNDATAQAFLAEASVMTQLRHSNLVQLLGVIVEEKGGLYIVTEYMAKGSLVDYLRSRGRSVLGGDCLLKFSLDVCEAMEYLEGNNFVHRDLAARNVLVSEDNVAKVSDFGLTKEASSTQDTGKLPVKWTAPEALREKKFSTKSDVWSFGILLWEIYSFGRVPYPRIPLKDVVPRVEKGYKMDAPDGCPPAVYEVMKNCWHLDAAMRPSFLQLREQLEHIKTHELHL
Sequence of Epidermal growth factor receptor (Homo sapiens), P00533 [L858R] (P00533 whole entry L858R): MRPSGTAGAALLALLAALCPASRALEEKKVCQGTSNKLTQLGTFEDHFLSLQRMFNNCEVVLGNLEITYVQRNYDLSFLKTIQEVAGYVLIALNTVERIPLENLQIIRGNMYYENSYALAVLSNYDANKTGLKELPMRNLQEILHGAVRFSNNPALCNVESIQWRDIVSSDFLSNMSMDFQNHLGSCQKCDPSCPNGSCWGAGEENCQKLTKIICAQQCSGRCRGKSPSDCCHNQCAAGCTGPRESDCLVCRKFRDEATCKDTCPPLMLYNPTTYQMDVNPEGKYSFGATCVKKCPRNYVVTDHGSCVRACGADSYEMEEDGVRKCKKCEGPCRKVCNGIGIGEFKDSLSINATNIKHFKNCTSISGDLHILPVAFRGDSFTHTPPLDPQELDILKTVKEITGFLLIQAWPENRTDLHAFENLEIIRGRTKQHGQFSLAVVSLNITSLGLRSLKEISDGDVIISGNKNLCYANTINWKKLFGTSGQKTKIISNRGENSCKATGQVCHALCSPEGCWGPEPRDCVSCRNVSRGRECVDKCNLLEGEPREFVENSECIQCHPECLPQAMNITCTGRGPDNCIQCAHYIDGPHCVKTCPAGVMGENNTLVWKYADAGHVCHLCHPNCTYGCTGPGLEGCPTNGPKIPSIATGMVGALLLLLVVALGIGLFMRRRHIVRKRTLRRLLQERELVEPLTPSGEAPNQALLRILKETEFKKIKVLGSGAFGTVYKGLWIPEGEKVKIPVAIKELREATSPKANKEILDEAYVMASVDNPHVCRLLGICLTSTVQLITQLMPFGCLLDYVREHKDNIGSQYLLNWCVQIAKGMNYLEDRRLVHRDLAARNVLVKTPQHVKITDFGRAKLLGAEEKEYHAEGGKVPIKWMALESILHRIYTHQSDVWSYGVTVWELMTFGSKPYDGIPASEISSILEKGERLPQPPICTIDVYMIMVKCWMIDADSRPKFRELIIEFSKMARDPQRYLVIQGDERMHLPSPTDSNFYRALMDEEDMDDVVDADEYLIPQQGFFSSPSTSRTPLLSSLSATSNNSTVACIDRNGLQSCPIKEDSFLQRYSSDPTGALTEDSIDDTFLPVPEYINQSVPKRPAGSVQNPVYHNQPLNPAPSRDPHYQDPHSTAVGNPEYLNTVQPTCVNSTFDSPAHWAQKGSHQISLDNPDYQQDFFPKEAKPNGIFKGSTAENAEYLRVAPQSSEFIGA
Sequence of Epidermal growth factor receptor (Homo sapiens), P00533 [T790M] (P00533 whole entry T790M): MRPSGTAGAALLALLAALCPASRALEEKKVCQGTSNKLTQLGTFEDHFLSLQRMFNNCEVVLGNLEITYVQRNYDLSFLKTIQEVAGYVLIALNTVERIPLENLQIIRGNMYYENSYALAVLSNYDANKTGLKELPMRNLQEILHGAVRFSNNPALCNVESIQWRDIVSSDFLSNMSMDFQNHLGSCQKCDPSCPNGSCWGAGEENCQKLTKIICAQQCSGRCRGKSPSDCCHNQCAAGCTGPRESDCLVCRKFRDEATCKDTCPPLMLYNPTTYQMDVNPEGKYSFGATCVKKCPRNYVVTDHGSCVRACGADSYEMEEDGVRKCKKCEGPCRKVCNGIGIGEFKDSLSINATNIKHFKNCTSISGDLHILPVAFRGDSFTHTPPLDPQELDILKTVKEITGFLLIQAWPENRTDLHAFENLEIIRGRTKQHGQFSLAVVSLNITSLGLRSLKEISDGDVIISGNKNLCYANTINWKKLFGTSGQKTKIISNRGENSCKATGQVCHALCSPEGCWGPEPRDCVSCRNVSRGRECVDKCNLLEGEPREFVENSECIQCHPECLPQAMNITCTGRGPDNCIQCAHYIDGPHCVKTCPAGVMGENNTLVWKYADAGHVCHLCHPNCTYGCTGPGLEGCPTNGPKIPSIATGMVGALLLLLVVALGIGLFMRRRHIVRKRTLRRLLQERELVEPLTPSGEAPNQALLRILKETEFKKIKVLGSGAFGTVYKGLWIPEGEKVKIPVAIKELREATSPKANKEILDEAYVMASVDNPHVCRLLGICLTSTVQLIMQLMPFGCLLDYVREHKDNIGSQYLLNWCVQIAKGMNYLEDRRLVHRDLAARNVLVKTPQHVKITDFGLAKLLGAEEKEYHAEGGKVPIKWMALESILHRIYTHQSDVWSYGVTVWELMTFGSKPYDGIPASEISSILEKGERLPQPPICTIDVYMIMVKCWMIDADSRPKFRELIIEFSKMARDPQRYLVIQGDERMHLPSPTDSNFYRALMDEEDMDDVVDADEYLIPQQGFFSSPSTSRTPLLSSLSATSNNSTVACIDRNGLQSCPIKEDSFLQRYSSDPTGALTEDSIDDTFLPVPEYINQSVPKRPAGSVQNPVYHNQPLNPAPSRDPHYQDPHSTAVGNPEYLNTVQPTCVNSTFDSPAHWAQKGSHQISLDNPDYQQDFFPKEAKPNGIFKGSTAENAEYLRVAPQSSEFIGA
Sequence of Ephrin type-A receptor 4 (Homo sapiens) (P54764 whole entry): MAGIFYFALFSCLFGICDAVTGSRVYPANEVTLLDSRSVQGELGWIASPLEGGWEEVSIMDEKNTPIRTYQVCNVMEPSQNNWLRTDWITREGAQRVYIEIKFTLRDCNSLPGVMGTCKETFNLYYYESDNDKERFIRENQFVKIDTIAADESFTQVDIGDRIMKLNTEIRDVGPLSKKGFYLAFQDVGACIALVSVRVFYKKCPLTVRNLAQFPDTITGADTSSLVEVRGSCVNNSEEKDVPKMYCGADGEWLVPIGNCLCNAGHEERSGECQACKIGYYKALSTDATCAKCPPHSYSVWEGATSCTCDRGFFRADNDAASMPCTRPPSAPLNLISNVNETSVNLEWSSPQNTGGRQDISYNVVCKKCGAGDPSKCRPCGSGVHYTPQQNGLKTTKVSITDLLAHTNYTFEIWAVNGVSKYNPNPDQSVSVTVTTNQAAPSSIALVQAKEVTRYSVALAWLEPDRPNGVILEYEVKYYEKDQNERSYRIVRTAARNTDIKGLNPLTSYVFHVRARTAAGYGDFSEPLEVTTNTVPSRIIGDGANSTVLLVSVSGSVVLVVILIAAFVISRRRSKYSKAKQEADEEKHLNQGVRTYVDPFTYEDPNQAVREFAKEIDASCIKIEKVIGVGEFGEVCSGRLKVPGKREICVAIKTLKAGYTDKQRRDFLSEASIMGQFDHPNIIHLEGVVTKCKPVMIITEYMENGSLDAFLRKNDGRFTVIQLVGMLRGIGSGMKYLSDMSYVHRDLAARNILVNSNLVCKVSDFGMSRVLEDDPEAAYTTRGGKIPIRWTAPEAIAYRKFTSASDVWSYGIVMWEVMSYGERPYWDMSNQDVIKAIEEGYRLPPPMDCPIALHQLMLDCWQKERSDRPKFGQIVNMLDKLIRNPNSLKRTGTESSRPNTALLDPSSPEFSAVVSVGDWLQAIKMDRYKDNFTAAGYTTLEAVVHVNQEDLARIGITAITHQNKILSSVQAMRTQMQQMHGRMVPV

On to `COC(=O)c1ccc2c(c1)C(=Cc1cc(Br)c(O)c(Br)c1)C(=O)N2`, for which the inhibition in experiment [1] is 5.89%; in experiment [2], 2.18%; in [3] it was 7.08%; in experiment [4], 3.97%; in experiment [5], 2.76%; in [6], -1.26%. The inhibition in experiment [7] is 11.3%; in [8], 0.68%; in experiment [9], 4.11%; in [10], 0.31%; in [11], 0.92%; in experiment [12], -1.65%. Moreover, the inhibition is 2.81% in experiment [13]; 1.71% in experiment [14]; 0.89% in [15]; 0.28% in [16]; 4.62% in experiment [17]; 6.35% in [18]. Further, the inhibition in [19] came out at 12.2%; in experiment [20] it was 6.3%.
Regarding `Nc1ccc(C#Cc2cncnc2Nc2ccc(OCc3cccc(F)c3)c(Cl)c2)cc1`, the inhibition in experiment [1] came out at 4.88%; in experiment [2] it was 1.32%; in [3] it was 0.65%; in experiment [4] it was 45.5%; in experiment [5], 82.8%; in [6] it was 5.98%. Also, the inhibition in experiment [7] was 35.2%; in experiment [8], 23.1%; in experiment [9] it was 37.2%; in [10] it was 2.51%; in experiment [11], 2.68%; in experiment [12], -0.93%. The inhibition in experiment [13] is 0.42%; in experiment [14] it was 0.44%; in [15], 0.03%; in experiment [16] it was 3.68%; in experiment [17], 3.02%; in experiment [18], 6.49%. Further, the inhibition amounted to 8.04% in experiment [19] and 1.34% in [20].
In the case of `COC(=O)Nc1nc2cc(Oc3ccc(NC(=O)Nc4cccc(Br)c4)cc3)ccc2[nH]1`, the inhibition came out at 3.27% in experiment [1]; 98.2% in experiment [2]; 93.7% in [3]; 1.74% in [4]; 3.19% in experiment [5]; 5.58% in experiment [6]. The inhibition is 5.33% in [7]; 3.01% in experiment [8]; 4.1% in experiment [9]; 2.15% in experiment [10]; 2.61% in experiment [11]; -0.2% in experiment [12]. For the same compound, the inhibition in [13] is -0.25%; in experiment [14], 28.1%; in experiment [15], 55.2%; in experiment [16] it was 13%; in [17], 12.4%; in experiment [18], 52.1%. Moreover, the inhibition came to 76.9% in experiment [19] and 56.7% in experiment [20].
As for `CCOc1nccc2c1nc(-c1nonc1N)n2CC`, the inhibition in [1] was 7.45%; in experiment [2], 4.52%; in experiment [3], 5.68%; in experiment [4], 2.26%; in experiment [5] it was 1.18%; in experiment [6] it was 4.22%. In addition, the inhibition in experiment [7] was 7.51%; in experiment [8], 4.18%; in experiment [9] it was 5.85%; in experiment [10] it was 1.6%; in experiment [11] it was 5.62%; in [12] it was -0.04%. Besides, the inhibition in experiment [13] was 4.96%; in [14] it was 2.57%; in [15], 1.93%; in experiment [16] it was 2.43%; in experiment [17] it was 6.98%; in experiment [18], 11.7%. For the same compound, the results for the inhibition in experiment [19] and in experiment [20] were -8.98% and 9.96%, respectively.
Regarding `Cc1cc(O)cc(C)c1/C=C/c1cncc(C(=O)N(C)C)c1`, the inhibition is 7.46% in experiment [1]; 4% in experiment [2]; 6.51% in experiment [3]; 3.09% in experiment [4]; 6.63% in experiment [5]; 2.7% in experiment [6]. The inhibition in experiment [7] was 3.1%; in experiment [8] it was 3.53%; in experiment [9], 2.99%; in experiment [10], 1.24%; in experiment [11], 0.44%; in [12] it was -0.03%. The inhibition in experiment [13] is -0.26%; in experiment [14] it was 2.13%; in experiment [15], 4.81%; in [16], 6.48%; in [17], 8.52%; in experiment [18], 8.99%. Further, the inhibition in experiment [19] amounted to 18.6%; in experiment [20] it was 9.34%.
Regarding `Cc1ccc(C(=O)NC2CC2)cc1-c1ccc2[nH]ncc2c1`, the inhibition is -0.85% in experiment [2]; -0.74% in experiment [3]; -1.17% in experiment [4]; 1.98% in experiment [5]; -1.88% in [6]; -2.39% in experiment [7]. The inhibition in [8] was -0.66%; in experiment [9] it was -1.04%; in experiment [10], -2%; in [11], -3.14%; in [12] it was -2.32%; in [13], -5.63%. Also, the inhibition was -1.76% in experiment [14]; -1.67% in [15]; -6.73% in experiment [16]; -6.53% in experiment [17]; -8.91% in experiment [19].

For orientation: inhibition means the relative decrease from the control value, in per cent.
